Test results as given in the supplement of paper PMC12067093, “Discovery and optimisation of a covalent ligand for TRIM25 and its application to targeted protein ubiquitination” (Chemical Science, 2025).
About 21,000 targets were measured; listed, in parts, are those with the largest changes and a random draw of the rest.

Target: TMLHE_Q9NVH6_51_SLTCAWQQHEDHFELK (UniProt Q9NVH6)
Assay: probe-labelled cysteine peptide fold change vs DMSO (competition) (log2 fold change); higher = less target engagement (more negative = stronger competition)
Conditions: THP-1, incubation time: 4 h
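Further: competitive profiling in live THP-1 cells: cysteine peptides tagged with an iodoacetamide desthiobiotin (IA-DTB) probe, intensity after compound treatment relative to DMSO-treated cells.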

Sequence of UniProt Q9NVH6 (Q9NVH6 whole entry, looked up): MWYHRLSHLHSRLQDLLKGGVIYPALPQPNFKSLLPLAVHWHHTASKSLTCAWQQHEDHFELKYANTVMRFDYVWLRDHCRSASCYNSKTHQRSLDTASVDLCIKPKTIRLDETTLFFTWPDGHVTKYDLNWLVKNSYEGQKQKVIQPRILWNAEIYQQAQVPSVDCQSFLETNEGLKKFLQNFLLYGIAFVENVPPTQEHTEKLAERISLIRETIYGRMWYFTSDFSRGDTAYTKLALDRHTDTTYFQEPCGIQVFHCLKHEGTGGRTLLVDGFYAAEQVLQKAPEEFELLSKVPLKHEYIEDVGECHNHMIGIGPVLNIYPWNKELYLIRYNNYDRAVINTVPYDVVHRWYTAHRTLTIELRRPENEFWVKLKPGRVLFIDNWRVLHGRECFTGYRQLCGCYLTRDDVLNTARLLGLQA

Cc1cc(C(=O)N2CCCN(C(=O)CCl)CC2)ccc1-c1ccccc1 [compound 10]
probe-labelled cysteine peptide fold change (10 µM): -0.0542
probe-labelled cysteine peptide fold change (50 µM): -0.13
